The list is not random: actives were taken first. Their share in the collection is about 5.2%.
ALR inh: human ALR oxidase inhibition via reduced H2O2; AID 485317; inhibition, % (no concentration beside the values); 290,000 tested, 3.8% active; purified ALR, DTT oxidation, H2O2 HRP-luminol luminescence; P55789;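 active = mean replicate inhibition above about 79%, with every replicate also reaching it, limit read from the data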
Target sequence (P55789 whole entry, looked up): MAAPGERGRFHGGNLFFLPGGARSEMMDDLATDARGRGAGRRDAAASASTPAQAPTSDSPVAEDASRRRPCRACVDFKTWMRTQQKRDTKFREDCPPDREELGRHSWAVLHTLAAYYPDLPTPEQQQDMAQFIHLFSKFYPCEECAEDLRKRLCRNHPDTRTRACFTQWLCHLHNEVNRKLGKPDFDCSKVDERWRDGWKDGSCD
A3G deaminase: inhibitors of human APOBEC3G DNA deaminase. Q9HC16. recombinant A3G, ssDNA deamination FAM/TAMRA fluorescence. inhibition, % at 20 µM. 330,000 tested, 0.28% active. AID 493012;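 active = inhibition of at least 40% at 20 µM, with no more than 30% in the related APOBEC3A deaminase screen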
CR mimetic SO: yeast age-related superoxide inhibition as caloric restriction mimetic | S. cerevisiae aged cells, superoxide DHE fluorescence; hits give low values | superoxide response (% of plate mean), % at 10 µM | 330,000 tested, 0.18% active | AID 2690;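 active = superoxide response under a set limit, about three screen SD below normal, cut at about 65% in these data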;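 also: yeast aged for seven days with compound at 30 °C before DHE staining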
APOBEC3A inh: human APOBEC3A DNA deaminase inhibition; P31941; recombinant A3A, FAM/TAMRA ssDNA deamination fluorescence; inhibition, % at 20 µM; 330,000 tested, 0.41% active; AID 493011;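 active = at least 40% inhibition at 20 µM here, with at most 30% in a related deaminase screen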
Target sequence (P31941 whole entry, looked up): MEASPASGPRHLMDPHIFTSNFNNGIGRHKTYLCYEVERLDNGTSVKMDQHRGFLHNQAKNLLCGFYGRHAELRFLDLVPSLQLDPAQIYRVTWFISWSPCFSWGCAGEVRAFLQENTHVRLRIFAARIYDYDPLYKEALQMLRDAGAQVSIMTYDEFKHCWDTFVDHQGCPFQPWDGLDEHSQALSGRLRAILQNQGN
CendR NRP1 mod: alters CendR peptide binding to human NRP-1. inhibition, % at 25 µM. FAM-RPARPAR peptide binding to NRP-1, fluorescence polarization. O14786. AID 602438. 360,000 tested, 0.85% active;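 active = inhibition or corrected inhibition above about 18%, plus a signal ratio from 0.5 to 1.5, limit read from the data, passing the limit was not always enough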
M18AAP inhibitor: PfM18AAP enzyme inhibition. 290,000 tested, 1.2% active. recombinant PfM18AAP, H-Glu-NHMec fluorogenic cleavage. inhibition, % at 7.35 µM. AID 1822;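 active = inhibition above the campaign mean inhibition over all tested compounds plus 3 SD, cut at about 28% in these data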
Numbers stand for hits; - = inactive; . = no result shown.

SMILES	ALR inh	A3G deaminase	CR mimetic SO	APOBEC3A inh	CendR NRP1 mod	M18AAP inhibitor
O=C(CN1C(=O)NC(c2ccccc2)(c2ccccc2)C1=O)Nc1ccc2[nH]c(=O)[nH]c2c1	-	-	-	-	-	-
CCOc1ccccc1NC(=O)Cn1cnc2c(cnn2-c2ccc(C)c(C)c2)c1=O	-	-	-	-	38	-
Oc1c(Br)cc(C=Nc2ccc3nc(-c4ccccc4)[nH]c3c2)c(O)c1Br	-	-	-	-	.	29
CN(C)C=NC1=NN(c2cccc(C(F)(F)F)c2)CC1	94.6	-	-	-	-	-
COC(=O)c1cc(F)c(-n2cncn2)c(F)c1	-	-	-	-	-	-
Cc1ccc(C(=O)/C=C/NCc2ccc(F)cc2)cc1	-	-	-	-	36	-
CC(=O)NNC(=S)NCCc1ccccc1	-	-	-	-	-	30
COc1ccc(NC(=O)C(F)(F)F)cc1OC	.	-	-	-	-	-
O=C(c1ccc(-c2ccccc2)cc1)N1CCN(c2ccccc2F)CC1	.	-	-	-	-	-
Cc1ccc(-c2csc3nc(SCC(=O)N(C)C)n(Cc4ccccc4)c(=O)c23)cc1	-	-	-	-	-	-
CCc1ccc(CC(=S)N2CCOCC2)cc1	-	-	-	-	-	-
Cn1nc(C(=O)NCC(c2cccs2)N2CCOCC2)c2ccccc2c1=O (stereo not drawn)	-	-	-	-	27.0	.
CC(=O)Nc1cc(NC(C)=O)cc(C(=O)NC(C)(C)C)c1	-	-	-	-	-	-
COc1c2ccoc2nc2c(OC)c(O)ccc12	99.4	-	-	-	-	-
COc1ccc(NC2CCCN(C(=O)c3cccc(N4CCNC4=O)c3)C2)cc1 (stereo not drawn)	99	-	-	-	-	-
COc1ccc(CNCCC(c2ccc(OC(C)C)cc2)c2ccccc2OC)cc1OC (stereo not drawn)	-	-	-	-	-	-
COc1ccc2c(c1OC)C(=O)OC2Nn1cncn1 (stereo not drawn)	-	-	-	-	-	-
COC(=O)c1c(NC(=O)COc2ccc(Cl)cc2)sc2c1CC(C)(C)NC2(C)C	-	-	-	-	-	-
N#Cc1ccc(CSc2nnc(NC(=O)c3ccc(=O)[nH]c3)s2)cc1	91.8	-	-	-	-	-
Cc1cc2c(c(=O)n1CCN(C)C)C(c1ccccc1Br)C(C#N)=C(N)O2 (stereo not drawn)	-	-	-	-	-	-
O=S1(=O)CCOCCN1Cc1ccccc1	-	-	-	-	-	-
COCc1cc(C)nc(N/N=C/c2ccc(-c3ccc(C(=O)O)c(Cl)c3)o2)c1C#N	98	.	-	.	.	-
COc1ccc(CCC(=O)NCC(c2ccco2)N2CCc3ccccc32)cc1 (stereo not drawn)	87	-	-	-	-	.
CCn1c(=O)c(C(=O)NCCNCCO)c(O)c2ccccc21	-	-	-	-	37	-
CC[C@@]1(c2cccc(C)c2)C(=O)N(C(=O)OC)N1C(=O)OC	83.1	-	-	-	-	-
SMILES	ALR inh	A3G deaminase	CR mimetic SO	APOBEC3A inh	CendR NRP1 mod	M18AAP inhibitor
Cc1ccc(Cl)cc1NC(=O)COC(=O)CCN1C(=O)C2CC=CCC2C1=O (stereo not drawn)	.	-	-	-	-	.
COc1cccc(/C=N/n2c(C3CCCCC3)n[nH]c2=S)c1O	92	-	-	-	-	-
COc1ccc(N2CCN(CCNS(=O)(=O)c3ccc(C)cc3)CC2)cc1	.	-	-	-	-	-
CCOC(=O)C(=CNc1ccc(O)c(C(=O)OC)c1)C(=O)OCC	-	-	-	-	25	.
COc1cc(/C=N/NC(=O)CC(=O)NC2CCCCC2)ccc1O	99	-	-	-	-	-
CC(NNC(=S)N1CCN(c2ccccn2)CC1)c1nccc2ccccc12 (stereo not drawn)	.	.	.	.	24.4	.
Cn1c(=O)c2cc(NC(=O)NCCc3cccs3)ccc2n1C/C=C/c1ccccc1	.	.	.	.	-	.
Cc1cc(C)nc(SCCN2CCCCC2)n1	-	-	-	-	-	.

High-throughput results from PubChem BioAssay.
